Compound activity deposited in PubChem BioAssay by National Center for Advancing Translational Sciences (NCATS).
Shown are actives, neighbours in structure and some others; about 10% of the full set was active somewhere.
KB-V1 cytotox: qHTS assay for MDR1-selective chemotherapeutics: Primary screen using the drug-selected MDR subline cells KB-V1. 400,000 tested, 3.4% active. KB-V1 MDR cells viability, CellTiter-Glo, 72 h. AID 1347076, 2019. Potency, µM (highest dose often 46.1 µM), most hits filed as cytotoxic; further: on the % scale 0 is the no-effect control and ±100 the full control effect; nearly all actives have a fitted effect of over 60% in size
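Luminescent ATP read-out (CellTiter-Glo, 10 min) measures survival of drug-selected KB-V1 MDR cells after 72 h, 37 degrees C compound exposure. Medium: phenol-red-free DMEM, 10% FBS. Values from fitted concentration-response curves.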
RORgamma inh: qHTS for inhibitors of ROR gamma transcriptional activity; Drosophila S2 Gal4-RORgamma UAS-luciferase reporter, 20 h; Potency, µM (top dose mostly 53.6 µM), for the others: at the highest dose activity change, negative = inhibition, usual class: inhibitors; 310,000 tested, 5.4% active; AID 2551, 2010; further: on the % scale 0 is the no-effect control and ±100 the full control effect; nearly all actives have a fitted effect of over 60% in size
Target sequence (P51450 whole entry, looked up, the tested form may be a part): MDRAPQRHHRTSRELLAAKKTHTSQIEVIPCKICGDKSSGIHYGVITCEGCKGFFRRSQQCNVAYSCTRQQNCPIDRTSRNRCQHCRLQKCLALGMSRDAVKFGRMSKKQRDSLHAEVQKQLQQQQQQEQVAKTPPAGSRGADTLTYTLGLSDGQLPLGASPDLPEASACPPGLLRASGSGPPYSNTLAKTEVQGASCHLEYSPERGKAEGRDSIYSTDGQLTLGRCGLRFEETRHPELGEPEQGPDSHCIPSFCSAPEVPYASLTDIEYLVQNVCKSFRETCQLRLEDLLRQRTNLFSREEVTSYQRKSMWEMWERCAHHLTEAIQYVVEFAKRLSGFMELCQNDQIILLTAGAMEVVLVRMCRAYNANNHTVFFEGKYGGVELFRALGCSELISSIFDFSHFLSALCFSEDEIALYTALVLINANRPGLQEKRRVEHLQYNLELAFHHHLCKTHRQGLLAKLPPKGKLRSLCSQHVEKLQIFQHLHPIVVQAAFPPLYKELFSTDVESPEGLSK
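Stably transfected Drosophila Schneider cells are the test system, with ROR gamma fused to Gal4 and luciferase under UAS control; luminescence is read after 20 hr of 700 uM copper sulfate induction at ambient temperature.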
Gal4-VP16 FLuc: VP16 counterscreen qHTS for inhibitors of ROR gamma transcriptional activity; Drosophila S2 Gal4-VP16 UAS-luciferase, luminescence, 20 h; Potency, µM (top dose mostly 53.6 µM), for inactives: at the highest dose activity, negative = inhibition, most hits filed as inhibitors; 310,000 tested, 3.5% active;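 further: Gal4-VP16 expression switched on by copper sulfate through the metallothionein promoter; on the % scale 0 is the no-effect control and ±100 the full control effect; nearly all actives have a fitted effect of over 50% in size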
SW480 rereplic: A quantitative high throughput screen for small molecules that induce DNA re-replication in SW480 colon adenocarcinoma cells. SW480 DNA re-replication, Hoechst DNA content imaging, 48 h. Potency, µM (doses to about 46.1 µM), without a hit: top-dose re-replication activation, usual class: activators. 340,000 tested, 1.8% active. AID 624297, 2012; further: % of control where 0% means no effect; nearly all actives have a fitted effect of over 55% in size
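250 cells/well; 23 nL cpd via pin tool; 48 hr, 37 C, 5% CO2; Hoechst 40 min; imager read of total nuclear intensity, ex 405/em 500-530 nm.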
KB-3-1 cytotox: qHTS assay for MDR1-selective chemotherapeutics: Primary screen using the parental adenocarcinoma cell KB-3-1; Potency, µM (titrated, usually from 46.1 µM), actives largely listed as cytotoxic; KB-3-1 viability, CellTiter-Glo ATP luminescence, 72 h; AID 1347075, 2019; 400,000 tested, 1.4% active; further: on the % scale 0 is the no-effect control and ±100 the full control effect; nearly all actives have a fitted effect of over 60% in size
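Using CellTiter-Glo luminescence, growth of non-resistant KB-3-1 adenocarcinoma cells is assessed 72 h after pin-tool compound addition at 37 °C. Normalized responses across the concentration series yield fitted curves.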
MCF10A rerep: A quantitative high throughput screen for small molecules that induce DNA re-replication in MCF 10a normal breast cells | MCF 10A DNA re-replication, Hoechst nuclear intensity, 48 h | Potency, µM (series often up to 46.1 µM), for inactives: top-dose activity, positive = re-replication, actives largely listed as activators | 350,000 tested, 2.9% active | AID 624296, 2012; further: % of control where 0% means no effect; nearly all actives have a fitted effect of over 50% in size
* = called active by the depositor; i = inactive; ? = inconclusive; nt = not tested or not shown; [ ] = another dose, or the depositor's remark. The call rests on the fitted dose curve; in most records, active means well fitted curve in the direction sought with a large enough effect; inconclusive means small, poorly fitted or top-dose-only effect, or another doubt; inactive means no such curve, though single readings can be large; an effect the other way counts as inactive or inconclusive. Potency means the concentration at half of the fitted maximal effect.

SMILES | KB-V1 cytotox | RORgamma inh | Gal4-VP16 FLuc | SW480 rereplic | KB-3-1 cytotox | MCF10A rerep
O=c1ccc2c([nH]1)CCCCCCCCCC2 | 7.3µM* | -5% | 5% | 0% | ? | ?
O=c1c2cc(NC(=S)N3CCC(N4CCCCC4)CC3)ccc2nc2n1CCCCC2 | i | -16% | -2% | 0% | i | 1%
O=C1CCC[C@@H]2Cc3nc4ccc(O)cc4cc3[C@@H]3CCN1[C@H]23 | i | nt | nt | -55% | i | -4%
CCCC1=Nc2cc(C(=O)NC3CCCCC3)ccc2Sc2ccc(C)cc21 | 0.82µM* | nt | nt | nt | 0.52µM* | nt
Cn1cnnc1Sc1ccc(/C=C/C(=O)c2ccc(O)cc2)cc1[N+](=O)[O-] | i | 10µM* | ? | -17% | ? | ?
Cc1cc(S(=O)(=O)NCc2ccncc2)c(C)cc1Br | ? | -25% | 10µM* | -1% | i | -2%
COc1ccccc1NC(=O)C(=O)NCCc1csc(-c2cccc(F)c2)n1 | i | nt | nt | nt | i | nt
COc1ccccc1/C=N/NC(=O)C(=O)Nc1ccccc1OC(F)(F)C(F)F | i | -5% | 1% | -7% | i | ?
COc1ccc2cc3c(N)nn(C(=O)c4ccc(F)cc4)c3nc2c1 | ? | -6% | -10% | ? | i | ?
Brc1ccc2c(c1)-c1ccccc1C1=NCCN12 | 10µM* | nt | nt | nt | ? | nt
COC(=O)Nc1ccc(S(=O)(=O)N2c3ccccc3CCC2C)cc1 (centres undefined) | 4.1µM* | -26% | -18% | 9% | 7.3µM* | -1%
O=C(CSc1nc(-c2ccccc2)ns1)N1CCOCC1 | i | -25% | -14%[10 µM] | 0% | i | 0%
CCOC(=O)c1cnc(-n2nc(C)cc2C)nc1NCCc1ccccc1 | 0.73µM* | 0.89µM* | 1.8µM* | 14% | i | ?
CCCCn1c(SCC(=O)N2CCOCC2)nc2ccccc2c1=O | i | 29% | 5% | -18% | i | -5%
CCCCCCNC(=O)CC(c1ccccc1)c1cc(Br)ccc1O (centres undefined) | ? | 2.8µM* | 10µM* | 1% | ? | ?
Cc1ccc(OCc2nc(-c3ccc(C(=O)N4CCN(c5ccccc5F)CC4)cc3)oc2C)cc1 | i | nt | nt | nt | i | nt
COc1cc(CNCCc2c[nH]c3ccccc23)ccc1OCc1ccc(F)cc1 | 5.2µM* | -33% | 1% | ? | i | ?
CC(C)(C)NC(=O)C(c1cccc2ccccc12)n1c(=O)c(-c2cc3ccccc3[nH]2)nc2ccccc21 (centres undefined) | i | nt | nt | nt | i | nt
O=C(NCc1ccccc1)Nc1cccn(Cc2ccccc2)c1=O | ? | ? | 1% | -1% | i | 7%
Cc1ccc(C=Nc2ccccc2C#N)s1 | ? | -20% | -8% | -8% | i | 7%
COC(=O)c1ccc(-c2n[nH]c(=O)c3ccccc23)cc1 | i | 31% | 8% | -8% | i | 24%
O=C(N/N=C/c1ccc(Cl)cc1)c1sccc1OCc1ccc(F)cc1 | 1.3µM* | ? | 1% | 9.2µM* | 1.5µM* | 1.6µM*
CN(C)C(=O)c1ccc(-c2cc(NCc3ccccc3)ncn2)cc1 | nt | 0% | 1% | nt | nt | nt
Cc1ccc(NC(=O)C2CCN(S(=O)(=O)c3ccc4c(c3)NC(=O)C(C)S4)CC2)cc1Cl (centres undefined) | ? | ? | 7.1µM* | -3% | ? | -9%
CC(C)(C)c1ccc(C(=O)N2CCC2(C)C(=O)Nc2cccc(C#N)c2)cc1 (centres undefined) | i | nt | nt | nt | i | nt
SMILES | KB-V1 cytotox | RORgamma inh | Gal4-VP16 FLuc | SW480 rereplic | KB-3-1 cytotox | MCF10A rerep
CCCOC(=O)c1ccc(Oc2c(-c3ccc(OC)cc3O)n[nH]c2C)cc1 | ? | 7.1µM* | ? | -5%[9.22 µM] | ? | ?
COc1ccccc1NC(C)C(=O)c1c(C)[nH]c2ccccc12 (centres undefined) | i | nt | nt | nt | i | nt
O=C(Nc1ccncc1)c1cccc2ccccc12 | ? | 11% | -5% | 18µM* | i | -4%
C1CCCCCC(NCCN2CCNCC2)CCCCC1 | ? | -29% | -9% | ? | 16µM* | ?
Cc1ccc(C)c(NC(=O)Cn2cc(C(=O)C3CCCCC3)c3ccccc32)c1 | ? | nt | nt | nt | i | nt
COC(=O)c1nn(-c2c(C)n(C)n(-c3ccccc3)c2=O)cc1O | i | 4% | -3% | 5% | i | 4.1µM*
O=C(CC(=O)NCCc1ccccc1)NCCc1ccccc1 | i | 19% | 3% | -8% | i | 6%
CCC(C)[C@H]1CNC(=S)N1CCc1cccc2ccccc12 (some centres undefined) | ? | 2.5µM* | 4.5µM* | 0% | i | 14%
CCOC(=O)c1ccccc1OC(=O)NNc1ccccc1 | i | nt | nt | -7% | 12µM* | 4%
Cc1c(C(=O)NC(=S)Nc2ccc(N3CCOCC3)cc2)cccc1[N+](=O)[O-] | i | 8.9µM* | -14% | -3% | i | 4%
Cc1c(C(=O)NC(=S)Nc2ccc(NC(=O)c3cccs3)cc2)oc2ccccc12 | i | ? | ? | 0% | i | -1%
COc1ccc(C2c3c(-c4ccccc4)n[nH]c3C(=O)N2c2ccc(C(=O)O)cc2)c(OC)c1 (centres undefined) | ? | nt | nt | nt | i | nt
COc1ccc(Cl)cc1NC(=O)CN1C(=O)C(C)(C)c2cc(S(=O)(=O)N3CCCCC3)ccc21 | i | nt | nt | nt | i | nt
Cc1ccc(C(=O)Nc2nnc(-c3ccco3)o2)cc1C | ? | 0.63µM* | 0.89µM* | 2% | ? | ?
C=CCn1c(C(C)NC(=O)c2ccc(C)cc2)n[nH]c1=S (centres undefined) | ? | ? | 0% | 2% | i | 0%
